# Experimental data from PubChem BioAssay (EPA / NIEHS).
# Records with an inconclusive call do not appear. Calls of active or inactive are those of the source. How the source made its calls, unless noted: active means hit-call score of the fitted dose curve at least 0.9, where 1 is the maximum; inconclusive means response in the unintended direction; inactive means score below 0.9.
# Experiments:
# [1] = ATG_TCF_b_cat_CIS: Attagene CIS-FACTORIAL HepG2 Assay for human T-Cell-Factor with beta-catenin (TCF/b-cat) (AID 2282965; active means hit-call score of the fitted dose curve at least 0.9, where 1 is the maximum; inactive means score below 0.9); settings: HepG2 TCF/beta-catenin cis-reporter transcription, actives raise or lower the signal
# In short: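 Endogenous TCF/LEF activity read as reporter transcript level via RT-PCR and capillary electrophoresis fluorescence in transfected HepG2, 24 h exposure; gain or loss of signal fitted against DMSO controls.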
# [2] = ATG_TAL_CIS: Attagene CIS-FACTORIAL HepG2 Assay for human TAL Basal Promoter (AID 2282966; active means hit-call score of the fitted dose curve at least 0.9, where 1 is the maximum; inactive means score below 0.9;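 further: background control endpoint measuring basal TAL promoter reporter mRNA not a specific factor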); settings: HepG2 Attagene cis-factorial TAL promoter reporter; actives raise or lower the signal
# In short: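 Background-control endpoint: basal TAL promoter reporter transcripts in transiently transfected HepG2, measured 24 h after dosing. Read-out by RT-PCR with fluorescent primer extension and capillary electrophoresis; gain or loss of signal fitted relative to DMSO.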
# [3] = ATG_TGFb_CIS: Attagene CIS-FACTORIAL HepG2 Assay for human Transforming Growth Factor (TGF) (AID 2282967; active means hit-call score of the fitted dose curve at least 0.9, where 1 is the maximum; inactive means score below 0.9); settings: HepG2 Attagene CIS TGFb reporter, mRNA transcription; actives raise or lower the signal
# In short: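 Liver HepG2 line, cis-factorial reporter panel, 24 h dosing. Quantitation: RT-PCR products labeled with 6-FAM, cut with HpaI, resolved by capillary electrophoresis; DMSO-referenced bidirectional analysis.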
# [4] = ATG_VDRE_CIS: Attagene CIS-FACTORIAL HepG2 Assay for human Vitamin D Receptor Element (VDRE) (AID 2282968; active means hit-call score of the fitted dose curve at least 0.9, where 1 is the maximum; inactive means score below 0.9); settings: HepG2 VDRE cis-reporter transcription, actives raise or lower the signal
# In short: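 Measures endogenous factor activity through cis-element-driven reporter transcripts in transiently transfected HepG2. Cells are treated 24 h; reporter mRNA is quantified by RT-PCR and capillary electrophoresis; fitting is bidirectional.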
# [5] = target: Nuclear receptor subfamily 1 group I member 3 (Homo sapiens) (UniProt Q14994); experiment: ATG_CAR_TRANS: Attagene TRANS-FACTORIAL HepG2 Assay for human Constitutive Androstane Receptor (CAR) (AID 2282969); settings: HepG2 Attagene TRANS-FACTORIAL CAR reporter;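 further: activators raise reporter mRNA above DMSO so AC50 marks induction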
# In short: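 Signal is reporter mRNA induction relative to DMSO, measured 24 h after dosing by RT-PCR with fluorescent primer extension and capillary electrophoresis. Human HepG2 liver cells carried transiently transfected chimeric NR-Gal4/GAL4-UAS reporter constructs.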
# [6] = target: Estrogen receptor (Homo sapiens) (UniProt P03372); experiment: ATG_ERa_TRANS: Attagene TRANS-FACTORIAL HepG2 Assay for human Estrogen Receptor alpha (ERa) (AID 2282970); settings: HepG2 Attagene TRANS ERa GAL4 reporter, mRNA
# In short: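 Reporter transcripts were measured 24 h after dosing by RT-PCR with fluorescent primer extension and capillary electrophoresis. The system is transiently transfected HepG2 expressing exogenous NR-Gal4 chimeras driving GAL4-UAS reporters; DMSO is the baseline.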
# [7] = target: Glucocorticoid receptor (Homo sapiens) (UniProt P04150); experiment: ATG_GR_TRANS: Attagene TRANS-FACTORIAL HepG2 Assay for human Glucocorticoid Receptor (GR) (AID 2282978); settings: HepG2 Attagene TRANS GR reporter, mRNA transcription;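 further: activators score as hits since higher reporter transcript over DMSO is fitted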
# In short: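 HepG2 cells transiently transfected with multiplexed reporter units in which chimeric NR-GAL4 proteins drive GAL4-UAS reporters; 24 h compound exposure. Reporter mRNA measured by RT-PCR, 6-FAM labelling, HpaI digestion and capillary electrophoresis; gain-of-signal fitted versus DMSO.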
# [8] = target: Bile acid receptor (Homo sapiens) (UniProt Q96RI1); experiment: ATG_FXR_TRANS: Attagene TRANS-FACTORIAL HepG2 Assay for Farnesoid X Receptor (FXR) (AID 2282979); settings: HepG2 Attagene TRANS FXR-GAL4 reporter transcription;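 further: hits raise reporter mRNA above DMSO so AC50 marks FXR activation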
# In short: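 Reporter transcripts from transfected HepG2 cells were measured 24 h after dosing, using RT-PCR with capillary electrophoresis of 6-FAM-labelled fragments. The read-out reflects activity of exogenous FXR-Gal4 chimera on GAL4-UAS units, with induction relative to DMSO.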
# [9] = target: Hepatocyte nuclear factor 4-alpha (Homo sapiens) (UniProt P41235); experiment: ATG_HNF4a_TRANS: Attagene TRANS-FACTORIAL HepG2 Assay for human Hepatocyte Nuclear Factor 4 alpha (HNF4a) (AID 2282982); settings: HepG2 HNF4a transactivation reporter, mRNA readout
# In short: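 Multiplexed reporter assay: transfected HepG2, 24 h exposure, total RNA → oligo(dT) RT → PCR → 6-FAM extension → HpaI digest → CE fluorescence. DMSO = negative control.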
# [10] = ATG_M_32_TRANS: Attagene TRANS-FACTORIAL HepG2 Assay for M32 Transcription Factor (Internal Marker) (AID 2282984); settings: HepG2 Attagene TRANS M32 internal marker reporter
# In short: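 Cell-based TRANS-format assay in HepG2: exogenous chimeric GAL4 reporter units transiently expressed, compounds applied 24 h. Reporter mRNA detected by RT-PCR plus capillary electrophoresis; this readout is an internal background marker.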
# [11] = target: Nuclear receptor subfamily 4 group A member 2 (Homo sapiens) (UniProt P43354); experiment: ATG_NURR1_TRANS: Attagene TRANS-FACTORIAL HepG2 Assay for human Nuclear Receptor Related Protein 1 (NURR1) (AID 2282985); settings: HepG2 Attagene TRANS reporter, mRNA readout
# In short: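 Measures transcriptional activation by an exogenous NR-Gal4 chimera in transfected HepG2 liver cells. After 24 h, reporter RNA is reverse-transcribed, amplified and resolved by capillary electrophoresis; DMSO defines baseline.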
# [12] = target: Transcriptional activator Myb (Homo sapiens) (UniProt P10242); experiment: ATG_Myb_CIS: Attagene CIS-FACTORIAL HepG2 Assay for human Myeloblastosis (Myb) Proto-Oncogene Transcription Factor (AID 2282986; active means hit-call score of the fitted dose curve at least 0.9, where 1 is the maximum; inactive means score below 0.9); settings: HepG2 Attagene CIS-FACTORIAL Myb reporter transcription; actives raise or lower the signal
# In short: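 HepG2 cells were transiently transfected with cis-regulated multiple reporter transcription units reflecting endogenous Myb activity, then exposed to compound for 24 hours. Reporter mRNA was measured by RT-PCR with capillary electrophoresis; bidirectional fitting versus DMSO baseline.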
# [13] = ATG_M_06_TRANS: Attagene TRANS-FACTORIAL HepG2 Assay for M06 Transcription Factor (Internal Marker) (AID 2282983); settings: HepG2 Attagene TRANS M06 internal marker reporter
# In short: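 Background-control reporter readout: after 24 h chemical exposure of transiently transfected HepG2 (GAL4-UAS reporter units), mRNA quantified by RT-PCR with fluorescent labeling and capillary electrophoresis. Gain-of-signal fitting against DMSO baseline.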
# [14] = target: Steroid hormone receptor ERR1 (Homo sapiens) (UniProt P11474); experiment: ATG_ERRa_TRANS: Attagene TRANS-FACTORIAL HepG2 Assay for human Estrogen-Related Receptor alpha (ERRa) (AID 2282971); settings: HepG2 Attagene TRANS reporter, ERRa transactivation
# In short: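 Reporter transcripts from ERRa-Gal4 chimera activity measured in transiently transfected human HepG2 cells 24 hours after dosing, using RT-PCR with 6-FAM primer extension, HpaI digestion and capillary electrophoresis; DMSO is baseline.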
# [15] = target: X-box-binding protein 1 (Homo sapiens) (UniProt P17861); experiment: ATG_Xbp1_CIS: Attagene CIS-FACTORIAL HepG2 Assay for human X-box Binding Protein 1 (XBP1) (AID 2282972; active means hit-call score of the fitted dose curve at least 0.9, where 1 is the maximum; inactive means score below 0.9); settings: HepG2 XBP1 cis-element reporter, Attagene multiplex; actives raise or lower the signal
# In short: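 Changes in reporter transcript abundance, read by RT-PCR and capillary electrophoresis, reflect endogenous transcription factor activity. Transfected HepG2 cells received compound for 24 hours; DMSO defined baseline for bidirectional analysis.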
# [16] = ATG_GAL4_TRANS: Attagene TRANS-FACTORIAL HepG2 Assay for GAL4 (Internal Marker) (AID 2282976); settings: HepG2 Attagene TRANS GAL4 internal marker reporter
# In short: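 In transfected human HepG2 liver cells dosed 24 h, GAL4 reporter mRNA serves as a baseline marker. Detection by RT-PCR with fluorescent capillary electrophoresis, activity fitted upward relative to DMSO.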
# [17] = target: Estrogen-related receptor gamma (Homo sapiens) (UniProt P62508); experiment: ATG_ERRg_TRANS: Attagene TRANS-FACTORIAL HepG2 Assay for human Estrogen-Related Receptor gamma (ERRg) (AID 2282977); settings: HepG2 Attagene TRANS reporter, ERRg transactivation;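 further: hits increase reporter signal over DMSO so potencies reflect activators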
# In short: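 Exogenous NR-Gal4 chimera activity was assessed in HepG2 cells bearing transfected GAL4-UAS reporters. After 24 h dosing, total RNA underwent RT-PCR, fluorescent primer extension and HpaI digestion before capillary electrophoresis, with gain of signal scored against DMSO.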
# [18] = target: Oxysterols receptor LXR-alpha (Homo sapiens) (UniProt Q13133); experiment: ATG_LXRa_TRANS: Attagene TRANS-FACTORIAL HepG2 Assay for human Liver X Receptor alpha (LXRa) (AID 2282980); settings: HepG2 Attagene TRANS reporter, LXRa transactivation
# In short: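 Chemical-induced reporter mRNA measured by RT-PCR with fluorescent labelling and capillary electrophoresis after 24 h dosing of transiently transfected HepG2 cells expressing exogenous NR-Gal4 chimeras; increases scored against DMSO baseline.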
# [19] = target: Oxysterols receptor LXR-beta (Homo sapiens) (UniProt P55055); experiment: ATG_LXRb_TRANS: Attagene TRANS-FACTORIAL HepG2 Assay for human Liver X Receptor beta (LXRb) (AID 2282981); settings: HepG2 Attagene TRANS GAL4-LXRb reporter, mRNA
# In short: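 After 24 h of chemical treatment, transfected HepG2 cells yield total RNA; reporter cDNA is PCR-amplified, FAM-labelled, HpaI-cut and run on capillary electrophoresis. Signal reflects chimeric LXRb-Gal4 activity on GAL4-UAS reporters.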
# Steroid hormone receptor ERR1 (Homo sapiens), sequence (P11474 whole entry, looked up, the tested form may be a part): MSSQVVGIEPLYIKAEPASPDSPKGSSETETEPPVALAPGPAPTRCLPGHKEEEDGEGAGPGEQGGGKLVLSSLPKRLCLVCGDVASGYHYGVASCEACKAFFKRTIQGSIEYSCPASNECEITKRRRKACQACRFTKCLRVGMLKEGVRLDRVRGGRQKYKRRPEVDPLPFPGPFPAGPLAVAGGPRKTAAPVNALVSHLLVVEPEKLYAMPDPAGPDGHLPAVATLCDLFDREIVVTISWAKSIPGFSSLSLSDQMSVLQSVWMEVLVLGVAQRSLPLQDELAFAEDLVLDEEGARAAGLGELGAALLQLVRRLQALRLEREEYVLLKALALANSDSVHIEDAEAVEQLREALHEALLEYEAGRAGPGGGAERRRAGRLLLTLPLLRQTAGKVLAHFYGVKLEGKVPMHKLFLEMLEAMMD
# Nuclear receptor subfamily 4 group A member 2 (Homo sapiens), sequence (P43354 whole entry, looked up, the tested form may be a part): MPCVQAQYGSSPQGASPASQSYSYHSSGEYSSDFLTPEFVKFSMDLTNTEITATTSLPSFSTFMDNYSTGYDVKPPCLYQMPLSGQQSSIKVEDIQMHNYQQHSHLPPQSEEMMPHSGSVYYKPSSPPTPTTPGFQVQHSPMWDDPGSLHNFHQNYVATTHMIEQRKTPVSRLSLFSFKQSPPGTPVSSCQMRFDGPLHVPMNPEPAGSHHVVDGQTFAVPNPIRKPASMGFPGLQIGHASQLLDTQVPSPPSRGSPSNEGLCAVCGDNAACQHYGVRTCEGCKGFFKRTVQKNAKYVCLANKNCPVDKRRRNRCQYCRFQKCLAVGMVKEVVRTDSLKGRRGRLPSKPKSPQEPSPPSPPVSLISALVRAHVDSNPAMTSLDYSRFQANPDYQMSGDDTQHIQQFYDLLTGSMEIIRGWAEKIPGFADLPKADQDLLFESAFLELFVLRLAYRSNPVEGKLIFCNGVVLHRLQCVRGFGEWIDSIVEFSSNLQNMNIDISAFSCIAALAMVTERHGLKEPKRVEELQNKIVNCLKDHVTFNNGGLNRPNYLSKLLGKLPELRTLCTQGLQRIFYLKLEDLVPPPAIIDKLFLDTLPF
# Estrogen receptor (Homo sapiens), sequence (P03372 whole entry, looked up, the tested form may be a part): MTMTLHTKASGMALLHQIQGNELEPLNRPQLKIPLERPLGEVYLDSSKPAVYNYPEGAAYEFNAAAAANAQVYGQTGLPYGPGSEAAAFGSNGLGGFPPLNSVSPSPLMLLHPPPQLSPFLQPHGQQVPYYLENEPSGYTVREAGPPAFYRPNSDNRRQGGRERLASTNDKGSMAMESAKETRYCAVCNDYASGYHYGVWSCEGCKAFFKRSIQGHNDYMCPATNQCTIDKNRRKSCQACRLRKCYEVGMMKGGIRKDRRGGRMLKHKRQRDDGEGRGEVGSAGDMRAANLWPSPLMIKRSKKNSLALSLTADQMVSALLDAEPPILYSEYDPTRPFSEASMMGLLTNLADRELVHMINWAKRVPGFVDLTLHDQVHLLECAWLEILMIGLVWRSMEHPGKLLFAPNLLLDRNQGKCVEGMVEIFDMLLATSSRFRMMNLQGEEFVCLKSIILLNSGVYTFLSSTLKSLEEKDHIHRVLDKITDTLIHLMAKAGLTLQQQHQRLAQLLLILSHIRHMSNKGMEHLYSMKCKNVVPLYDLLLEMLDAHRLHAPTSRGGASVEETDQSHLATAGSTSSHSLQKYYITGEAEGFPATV
# Estrogen-related receptor gamma (Homo sapiens), sequence (P62508 whole entry, looked up, the tested form may be a part): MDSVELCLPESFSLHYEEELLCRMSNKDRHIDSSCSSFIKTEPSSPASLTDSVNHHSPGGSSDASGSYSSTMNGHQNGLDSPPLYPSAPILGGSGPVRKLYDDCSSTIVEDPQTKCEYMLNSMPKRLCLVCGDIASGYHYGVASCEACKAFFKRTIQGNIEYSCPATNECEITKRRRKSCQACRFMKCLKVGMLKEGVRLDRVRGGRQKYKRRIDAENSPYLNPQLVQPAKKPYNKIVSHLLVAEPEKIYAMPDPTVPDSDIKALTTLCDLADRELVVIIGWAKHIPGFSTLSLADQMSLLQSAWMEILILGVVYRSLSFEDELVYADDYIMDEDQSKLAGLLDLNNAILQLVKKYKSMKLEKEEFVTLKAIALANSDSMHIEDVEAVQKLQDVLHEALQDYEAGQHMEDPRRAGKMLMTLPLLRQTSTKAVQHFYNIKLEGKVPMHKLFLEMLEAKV
# Transcriptional activator Myb (Homo sapiens), sequence (P10242 whole entry, looked up): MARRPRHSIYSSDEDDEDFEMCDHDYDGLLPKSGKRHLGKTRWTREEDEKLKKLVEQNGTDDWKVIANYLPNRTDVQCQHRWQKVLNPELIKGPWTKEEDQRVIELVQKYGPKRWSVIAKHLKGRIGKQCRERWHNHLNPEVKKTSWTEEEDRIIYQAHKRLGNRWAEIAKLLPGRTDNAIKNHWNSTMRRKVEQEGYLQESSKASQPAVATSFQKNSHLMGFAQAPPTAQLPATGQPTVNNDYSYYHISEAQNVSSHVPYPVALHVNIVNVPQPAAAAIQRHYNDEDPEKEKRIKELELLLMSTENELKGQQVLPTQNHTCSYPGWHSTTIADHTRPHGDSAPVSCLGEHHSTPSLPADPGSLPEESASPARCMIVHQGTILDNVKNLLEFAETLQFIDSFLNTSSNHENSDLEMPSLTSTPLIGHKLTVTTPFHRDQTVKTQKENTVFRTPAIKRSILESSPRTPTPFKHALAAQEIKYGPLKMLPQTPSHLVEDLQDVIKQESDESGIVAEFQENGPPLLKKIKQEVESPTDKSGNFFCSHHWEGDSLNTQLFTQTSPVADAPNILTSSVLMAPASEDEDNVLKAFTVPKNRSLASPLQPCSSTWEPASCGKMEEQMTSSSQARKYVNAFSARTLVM
# X-box-binding protein 1 (Homo sapiens), sequence (P17861 whole entry, looked up): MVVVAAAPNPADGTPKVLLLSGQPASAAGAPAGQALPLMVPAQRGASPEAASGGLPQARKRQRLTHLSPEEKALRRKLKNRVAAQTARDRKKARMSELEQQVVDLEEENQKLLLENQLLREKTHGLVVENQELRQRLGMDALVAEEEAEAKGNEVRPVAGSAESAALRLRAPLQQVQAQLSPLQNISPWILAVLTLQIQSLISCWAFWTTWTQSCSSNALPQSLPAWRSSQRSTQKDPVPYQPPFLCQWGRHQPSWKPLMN
# Oxysterols receptor LXR-alpha (Homo sapiens), sequence (Q13133 whole entry, looked up, the tested form may be a part): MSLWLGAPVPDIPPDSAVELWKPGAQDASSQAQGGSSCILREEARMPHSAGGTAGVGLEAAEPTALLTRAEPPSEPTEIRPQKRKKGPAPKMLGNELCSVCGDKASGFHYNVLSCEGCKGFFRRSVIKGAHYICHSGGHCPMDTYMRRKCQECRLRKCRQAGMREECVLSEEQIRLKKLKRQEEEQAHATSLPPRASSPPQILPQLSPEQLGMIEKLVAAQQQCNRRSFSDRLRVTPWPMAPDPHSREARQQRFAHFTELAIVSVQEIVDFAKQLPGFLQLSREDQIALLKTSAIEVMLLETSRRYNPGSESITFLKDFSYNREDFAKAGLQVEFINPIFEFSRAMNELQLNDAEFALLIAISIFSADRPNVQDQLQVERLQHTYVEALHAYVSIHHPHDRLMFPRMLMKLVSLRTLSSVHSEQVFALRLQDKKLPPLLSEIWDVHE
# Nuclear receptor subfamily 1 group I member 3 (Homo sapiens), sequence (Q14994 whole entry, looked up, the tested form may be a part): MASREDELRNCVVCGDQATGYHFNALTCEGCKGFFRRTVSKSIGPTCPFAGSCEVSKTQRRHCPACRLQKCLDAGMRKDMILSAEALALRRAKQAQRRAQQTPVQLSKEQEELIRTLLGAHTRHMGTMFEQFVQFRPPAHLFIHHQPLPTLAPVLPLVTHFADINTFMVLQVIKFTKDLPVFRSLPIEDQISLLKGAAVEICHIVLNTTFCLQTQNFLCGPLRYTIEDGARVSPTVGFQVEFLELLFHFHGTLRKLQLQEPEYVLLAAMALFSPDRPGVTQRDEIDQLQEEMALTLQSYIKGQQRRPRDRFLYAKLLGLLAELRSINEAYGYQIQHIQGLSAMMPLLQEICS
# Oxysterols receptor LXR-beta (Homo sapiens), sequence (P55055 whole entry, looked up, the tested form may be a part): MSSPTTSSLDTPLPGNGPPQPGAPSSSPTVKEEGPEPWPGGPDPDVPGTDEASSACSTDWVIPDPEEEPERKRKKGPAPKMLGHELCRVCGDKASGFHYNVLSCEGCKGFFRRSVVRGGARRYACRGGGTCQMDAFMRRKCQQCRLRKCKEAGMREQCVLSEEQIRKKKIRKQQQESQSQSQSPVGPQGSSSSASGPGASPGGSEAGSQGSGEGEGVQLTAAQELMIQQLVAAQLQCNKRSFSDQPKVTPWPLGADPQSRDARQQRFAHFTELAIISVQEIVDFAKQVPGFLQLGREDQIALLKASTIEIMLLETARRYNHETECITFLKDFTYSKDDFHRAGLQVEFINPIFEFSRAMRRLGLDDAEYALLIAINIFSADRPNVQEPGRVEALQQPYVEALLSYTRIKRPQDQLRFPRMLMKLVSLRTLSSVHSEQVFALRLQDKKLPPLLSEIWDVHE
# Hepatocyte nuclear factor 4-alpha (Homo sapiens), sequence (P41235 whole entry, looked up): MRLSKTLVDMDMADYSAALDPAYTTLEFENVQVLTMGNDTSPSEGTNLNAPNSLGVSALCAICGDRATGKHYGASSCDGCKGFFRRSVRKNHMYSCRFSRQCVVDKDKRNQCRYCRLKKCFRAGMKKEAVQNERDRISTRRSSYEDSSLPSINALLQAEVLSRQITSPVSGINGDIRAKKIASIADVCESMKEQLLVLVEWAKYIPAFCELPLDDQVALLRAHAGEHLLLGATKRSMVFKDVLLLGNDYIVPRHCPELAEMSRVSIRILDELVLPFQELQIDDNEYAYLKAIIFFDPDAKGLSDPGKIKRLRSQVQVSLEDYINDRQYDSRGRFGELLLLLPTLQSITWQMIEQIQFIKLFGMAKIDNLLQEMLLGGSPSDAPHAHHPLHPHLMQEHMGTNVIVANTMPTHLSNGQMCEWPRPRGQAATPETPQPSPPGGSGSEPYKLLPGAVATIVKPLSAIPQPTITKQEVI
structure (smiles),measurement,setting,value
CCCCC(CC)COC(=O)c1ccc(N(C)C)cc1 (configuration not stated),outcome,[1],inactive
same,outcome,[2],inactive
same,outcome,[3],inactive
same,outcome,[4],inactive
same,outcome,[5],inactive
same,AC50,[6],5.75 µM (active)
same,outcome,[7],inactive
same,outcome,[8],inactive
same,outcome,[9],inactive
same,outcome,[10],inactive
same,outcome,[11],inactive
same,outcome,[12],inactive
O=C(c1ccccc1)c1ccc(Cl)cc1,outcome,[1],inactive
same,outcome,[2],inactive
same,AC50,[3],100 µM (active)
same,AC50,[4],47.6 µM (active)
same,outcome,[5],inactive
same,outcome,[8],inactive
same,outcome,[13],inactive
same,outcome,[10],inactive
same,outcome,[11],inactive
same,outcome,[12],inactive
NCC(F)(F)C(F)(F)C(F)(F)C(F)(F)C(F)(F)C(F)(F)F,outcome,[1],inactive
same,outcome,[2],inactive
same,outcome,[3],inactive
same,outcome,[4],inactive
same,outcome,[6],inactive
same,outcome,[14],inactive
same,outcome,[15],inactive
same,outcome,[16],inactive
same,outcome,[8],inactive
same,outcome,[10],inactive
CN(N=O)C(=O)N[C@@H]1[C@@H](O)[C@H](O)[C@@H](CO)O[C@@H]1O,outcome,[1],inactive
same,outcome,[2],inactive
same,outcome,[3],inactive
same,outcome,[4],inactive
same,outcome,[5],inactive
same,outcome,[15],inactive
same,outcome,[8],inactive
same,outcome,[9],inactive
same,outcome,[13],inactive
FC(F)(F)C(F)(F)C(F)(F)CC1CO1 (configuration not stated),outcome,[1],inactive
same,outcome,[2],inactive
same,outcome,[3],inactive
same,outcome,[4],inactive
same,outcome,[6],inactive
same,outcome,[14],inactive
same,outcome,[15],inactive
same,outcome,[16],inactive
same,outcome,[17],inactive
same,outcome,[7],inactive
same,outcome,[8],inactive
same,outcome,[18],inactive
same,outcome,[19],inactive
same,outcome,[10],inactive
same,outcome,[11],inactive
same,outcome,[12],inactive
OCC(F)(F)C(F)(F)C(F)(F)C(F)(F)C(F)(F)C(F)(F)C(F)(F)C(F)(F)CO,outcome,[1],inactive
same,outcome,[2],inactive
same,outcome,[3],inactive
same,outcome,[4],inactive
same,AC50,[6],0.178 µM (active)
same,outcome,[14],inactive
same,outcome,[16],inactive
same,outcome,[7],inactive
same,outcome,[8],inactive
same,AC50,[18],10.5 µM (active)
same,outcome,[19],inactive
same,outcome,[9],inactive
same,outcome,[10],inactive
same,outcome,[12],inactive
C=C(C)CCCC,outcome,[1],inactive
same,outcome,[2],inactive
same,outcome,[3],inactive
same,outcome,[4],inactive
same,outcome,[5],inactive
same,outcome,[15],inactive
same,outcome,[16],inactive
same,outcome,[17],inactive
same,outcome,[7],inactive
same,outcome,[8],inactive
same,outcome,[18],inactive
same,outcome,[10],inactive
same,outcome,[12],inactive
O=C=Nc1cccc2c(N=C=O)cccc12,outcome,[1],inactive
same,outcome,[2],inactive
same,outcome,[3],inactive
same,outcome,[4],inactive
same,outcome,[5],inactive
same,outcome,[14],inactive
same,outcome,[15],inactive
same,outcome,[16],inactive
same,outcome,[19],inactive
same,outcome,[12],inactive
O=C(F)C1(F)C(F)(F)C(F)(F)C(F)(F)C(F)(F)C1(F)F,outcome,[1],inactive
same,outcome,[2],inactive
same,outcome,[3],inactive
same,outcome,[4],inactive
same,outcome,[6],inactive
same,outcome,[14],inactive
same,outcome,[8],inactive
same,outcome,[18],inactive
same,outcome,[19],inactive
same,outcome,[12],inactive
CCc1cc(Cc2cc(CC)c(N)c(CC)c2)cc(CC)c1N,AC50,[1],33.4 µM (active)
same,AC50,[2],53.4 µM (active)
same,outcome,[3],inactive
same,AC50,[4],11.6 µM (active)
same,outcome,[5],inactive
same,outcome,[6],inactive
same,outcome,[7],inactive
same,outcome,[8],inactive
same,outcome,[9],inactive
same,outcome,[13],inactive
same,outcome,[11],inactive
same,outcome,[12],inactive
CN1CN(C)CN(C)C1,outcome,[1],inactive
same,outcome,[2],inactive
same,outcome,[3],inactive
same,outcome,[4],inactive
same,outcome,[5],inactive
same,AC50,[15],169 µM (active)
same,outcome,[17],inactive
same,outcome,[8],inactive
same,outcome,[19],inactive
same,outcome,[13],inactive
same,outcome,[12],inactive
